Test results taken from PubChem BioAssay AID1063 (University of Pittsburgh Molecular Library Screening Center, 2008).
Hit rate of the full screen: of about 200,000 compounds, about 18,000 (9%) were called active. Cut-off read from the data, not from the text of the source: active = inhibition above about 50%; inactive = the rest. The list comes from a sample in which actives are over-represented; it also holds similar structures and randomly drawn compounds. Where a SMILES comes first, the peptide text is derived from it. The star is where a group is joined. Bz = O=C(c1ccccc1)*

Experiment: Leishmania major promastigote growth inhibition, primary screen (AID 1063);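 note: promastigotes grown with compound for 44 hours at 28 °C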
Details: Leishmania major promastigotes, resazurin fluorescence viability; at 10 µM; active compounds read high
For `CC(C)C(=O)Nc1oc(-c2ccccc2)cc1C#N`, the inhibition was 0.64% (inactive). For `Cc1cccc(N(CC(O)CN(C)C)S(=O)(=O)c2ccccc2)c1` (centres undefined), the inhibition was 95.9% (active). With `ClC1(Cl)CC1CSc1ncn[nH]1` (centres undefined) the inhibition was 3.37% (inactive). With `COc1ccc(S(=O)(=O)N2CCC(C(=O)N3CCOCC3)CC2)cc1OC` the inhibition was -6.25% (inactive). For `O=C(COC(=O)C1CCCCC1)Nc1ccc([N+](=O)[O-])cc1`, the inhibition was -5.31% (inactive). In the case of `CCC(c1nnnn1C1CCCC1)N1CCN(C(=O)c2ccco2)CC1` (centres undefined), the inhibition is reported as -6.05% (inactive). In the case of `O=C(NCCCN1CCOCC1)c1ccccc1NS(=O)(=O)c1ccc(F)cc1`, the inhibition is reported as -1.28% (inactive). In the case of `CC(=O)c1sc(NC(=O)CCCOc2ccccc2C)nc1C`, the inhibition is reported as -7.25% (inactive). In the case of `O=C(Nc1cc(S(=O)(=O)N2CCOCC2)ccc1Cl)c1cc(=O)c2ccccc2o1`, the inhibition is reported as 31.5% (inactive). With `CC(C)CNC(=O)COC(=O)/C=C/c1ccccc1[N+](=O)[O-]` the inhibition was 4.47% (inactive). With `CCCCSc1nc2ccccc2[nH]1` the inhibition was -4.2% (inactive). In the case of `CN(CCc1ccccn1)C(=O)CCC1CCCN(Cc2ccccc2OC(F)F)C1` (centres undefined), the inhibition is reported as 67.9% (active). In the case of `O=C(NC(Cc1ccccc1)C(=O)N1CCCC1C(=O)O)c1ccccc1` (stereo not drawn) (Bz-Phe-Pro-OH; configuration not given here), the inhibition is reported as -8.5% (inactive). In the case of `Cc1ccc(S(=O)(=O)N2CCN(Cc3cccc(C)c3O)CC2)cc1`, the inhibition is reported as -1.84% (inactive). For `CN(C(=O)COc1ccccc1)c1nnc(-c2ccncc2)s1`, the inhibition was -4.81% (inactive). In the case of `COc1ccccc1NC(=S)NC(=O)C(C)C`, the inhibition is reported as -0.07% (inactive). In the case of `CCC(C)(C)NC(=O)CN(C(=O)CCC(=O)Nc1cc(C)ccn1)c1ccc2c(c1)OCCO2`, the inhibition is reported as -0.92% (inactive). In the case of `O=[N+]([O-])c1cccc(S(=O)(=O)N2CCCCCC2)c1`, the inhibition is reported as 36.7% (inactive). For `OC(COc1cccc2ccccc12)CN1CCN(c2ccccn2)CC1` (centres undefined), the inhibition was -1.28% (inactive). For `O=C(CCC(=O)Nc1ccccc1)N/N=C/c1ccccc1F`, the inhibition was 0.99% (inactive). With `CCn1c(O)c(N=NC(=O)c2cccc(S(=O)(=O)N3CCCCC3)c2)c2ccccc21` the inhibition was 3.18% (inactive). In the case of `CCN(CC)CC1(O)CCN(C(=O)c2ccc(Cl)c(Cl)c2)CC1`, the inhibition is reported as 99.6% (active). In the case of `COC(=O)c1cccc([N+](=O)[O-])c1CS(=O)(=O)c1ccc(C)cc1`, the inhibition is reported as -1.5% (inactive). With `COc1ccc(/C=C/CN2CCN(Cc3ccc(C)cc3)C(CCO)C2)cc1` (centres undefined) the inhibition was 67.4% (active). With `Cc1ccc(Cl)cc1NC(=S)N(CCN(C)C)Cc1cccs1` the inhibition was 18.3% (inactive). In the case of `CN1C(=O)C(CC(=O)Nc2ccccc2)S/C1=N/c1nccs1` (centres undefined), the inhibition is reported as -4.38% (inactive). For `CC12CCC(C(=O)N(NC(=O)c3ccccc3O)C1=O)C2(C)C` (centres undefined), the inhibition was 69.9% (active). In the case of `O=C(Nc1ccccc1)N(Cc1cccnc1)Cc1ccco1`, the inhibition is reported as 4.43% (inactive). For `O=C(NNc1cc(Cl)ccc1Cl)c1cccnc1Cl`, the inhibition was -4.41% (inactive). In the case of `CCC1CCCCN1CCCNC(=O)c1cc2c(Cl)nc3ccccc3c2s1` (centres undefined), the inhibition is reported as 100% (active). With `COc1ccc(Cl)cc1NC(=O)CN(C)Cc1ccc(OC)c(OC)c1` the inhibition was 1.17% (inactive). With `Cc1nn(CC(=O)NCc2ccccn2)c(C)c1[N+](=O)[O-]` the inhibition was -2.73% (inactive). In the case of `CCO/C=C1\C(=O)N(c2ccc(OCC)cc2)C(=O)c2ccccc21`, the inhibition is reported as 0.41% (inactive). With `Cc1cccn2c(=O)c3cc(C#N)c(=O)n(CCCN4CCOCC4)c3nc12` the inhibition was 95.7% (active). In the case of `CC(C)(C)C(=O)N(Cc1ccccc1)c1ccccn1`, the inhibition is reported as -4.68% (inactive). In the case of `Cn1c(=O)c2c(ncn2CC(=O)N2CCN(c3ccccc3)CC2)n(C)c1=O`, the inhibition is reported as -3.01% (inactive). For `COc1ccc(N2CCN(C(=S)Nc3ccc(S(N)(=O)=O)cc3)CC2)cc1`, the inhibition was -7.62% (inactive). For `O=C(CCN1CCN(c2ccccc2)CC1)NNC(=S)Nc1ccccc1`, the inhibition was -9.65% (inactive). With `N#Cc1c(N)nc2c3c(sc(=N)c2c1N)NC(=O)CC3c1ccccc1Cl` (centres undefined) the inhibition was 75.7% (active). For `CCn1cnc2scc(-c3ccc(C)c(C)c3)c2c1=O`, the inhibition was -4.16% (inactive). For `O=c1cc(CO)oc(C(Nc2cccc(C(F)(F)F)c2)c2ccccn2)c1O` (centres undefined), the inhibition was 2.74% (inactive). In the case of `Cc1cc(C)c(NC(=O)c2oc3ccccc3c2COc2ccccc2)c(C)c1`, the inhibition is reported as 62.7% (active). For `CCOC(=O)Cc1csc(SCc2cc(=O)oc3cc(O)ccc23)n1`, the inhibition was -10.2% (inactive). In the case of `CN(Cc1cccc2ncccc12)C(=O)CC1C(=O)NCCN1Cc1ccc(F)cc1` (centres undefined), the inhibition is reported as -8.65% (inactive). For `COc1ccc(NC(=S)NCCN2CCC(C)CC2)cc1`, the inhibition was 23.9% (inactive). In the case of `COc1ccc(C(=O)COC(=O)c2ccc3ccccc3n2)cc1`, the inhibition is reported as -7.38% (inactive). In the case of `Cc1ccc(CN(Cc2cccnc2)C(=S)Nc2cccc(Cl)c2C)cc1`, the inhibition is reported as 21.5% (inactive). With `COC(=O)c1ccccc1NS(=O)(=O)c1ccc2[nH]c(=O)[nH]c2c1` the inhibition was 86.2% (active). For `CCSc1nc(C)c(CCOc2cccc(C)c2)c(=O)[nH]1`, the inhibition was -3.36% (inactive). With `CCOC(=O)c1ccc(N/C(=N/S(=O)(=O)c2ccccc2)c2ccccc2)cc1` the inhibition was 61.3% (active). For `CCCCN(CC)C(=S)Nc1ccc2nc3n(c(=O)c2c1)CCCCC3`, the inhibition was 55.5% (active). With `O=C(NCc1ccncc1)NC12CC3CC(CC(C3)C1)C2` the inhibition was 1.04% (inactive). For `CCC(=O)Nc1ccc(Nc2nc(Cl)nc(Nc3ccc(NC(=O)CC)cc3)n2)cc1`, the inhibition was -6.56% (inactive). In the case of `Cc1ccc(C(=O)N2CC(=O)Nc3ccccc32)o1`, the inhibition is reported as -0.84% (inactive). In the case of `Cn1c(NN)nc2sc3c(c2c1=O)CCC3`, the inhibition is reported as -2.23% (inactive). In the case of `Cc1nc2nc(CSc3nc4ccccc4s3)cc(=O)n2[nH]1`, the inhibition is reported as 1.29% (inactive). With `CCCN(CCC)CCCNC(=O)CNC(=O)c1nn(-c2ccc(OC)cc2)c(=O)c2ccccc12` the inhibition was 1.38% (inactive). For `CCOC(=O)/C(=N\Nc1ccccc1[N+](=O)[O-])c1csc(Nc2ccccc2)n1`, the inhibition was 15.4% (inactive). In the case of `Cc1cccc(NC(=O)Nc2nnc(-c3ccccc3)o2)c1`, the inhibition is reported as 15.9% (inactive).
